In PubChem BioAssay (NCATS) one finds Potency data, which are given here for twelve molecules.

In assay [1] the target is Voltage-gated inwardly rectifying potassium channel KCNH2 (Homo sapiens) (UniProt Q12809). Kind of assay: qHTS Assay for Small Molecule Inhibitors of the Human hERG Channel Activity (AID 588834).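 Also: top concentration of the series differs between compounds; lower thallium flux fluorescence means stronger hERG block; nearly all actives have a fitted effect of over 50% in size.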 The essentials: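 Concentration-response qHTS measuring drop in thallium-sensitive dye signal. U2OS cells carrying BacMam hERG; compound exposure ~10 min, then stimulation buffer and 2 min read at 1 sec intervals.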
Voltage-gated inwardly rectifying potassium channel KCNH2 (Homo sapiens), sequence (Q12809 whole entry, looked up): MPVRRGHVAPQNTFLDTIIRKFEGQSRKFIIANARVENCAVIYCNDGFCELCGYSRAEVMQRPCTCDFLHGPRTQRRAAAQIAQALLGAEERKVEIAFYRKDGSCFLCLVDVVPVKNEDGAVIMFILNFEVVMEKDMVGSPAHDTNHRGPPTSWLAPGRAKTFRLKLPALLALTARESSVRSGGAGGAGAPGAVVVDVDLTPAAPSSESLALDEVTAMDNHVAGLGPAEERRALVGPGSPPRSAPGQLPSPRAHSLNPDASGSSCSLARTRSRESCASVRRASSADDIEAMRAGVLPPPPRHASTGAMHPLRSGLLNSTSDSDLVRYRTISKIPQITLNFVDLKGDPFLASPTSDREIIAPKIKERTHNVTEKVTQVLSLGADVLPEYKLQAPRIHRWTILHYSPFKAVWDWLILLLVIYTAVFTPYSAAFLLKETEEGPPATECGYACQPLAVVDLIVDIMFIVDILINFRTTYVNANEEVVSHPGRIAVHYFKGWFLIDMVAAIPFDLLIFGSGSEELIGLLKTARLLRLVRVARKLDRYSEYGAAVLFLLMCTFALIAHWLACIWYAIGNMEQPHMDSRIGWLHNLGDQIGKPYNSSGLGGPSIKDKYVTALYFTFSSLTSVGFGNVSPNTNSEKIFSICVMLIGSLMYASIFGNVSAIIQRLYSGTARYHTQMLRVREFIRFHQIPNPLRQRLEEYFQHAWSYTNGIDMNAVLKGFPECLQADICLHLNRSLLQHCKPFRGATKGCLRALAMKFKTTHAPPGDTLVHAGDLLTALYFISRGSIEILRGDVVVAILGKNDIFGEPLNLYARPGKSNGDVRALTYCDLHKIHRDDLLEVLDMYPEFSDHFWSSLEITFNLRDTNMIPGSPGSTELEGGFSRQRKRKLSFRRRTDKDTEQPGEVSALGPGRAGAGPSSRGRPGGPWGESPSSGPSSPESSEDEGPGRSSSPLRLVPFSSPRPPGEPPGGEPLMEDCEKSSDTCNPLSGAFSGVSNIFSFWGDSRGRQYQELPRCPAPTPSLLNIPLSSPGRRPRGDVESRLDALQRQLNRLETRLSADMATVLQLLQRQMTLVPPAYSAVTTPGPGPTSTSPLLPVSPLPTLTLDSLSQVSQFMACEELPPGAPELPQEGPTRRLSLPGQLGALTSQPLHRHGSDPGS
A general note: In qHTS, concentration-response curves come from the screen itself.

Assay [2] concerns the target Luciferin 4-monooxygenase (Photinus pyralis) (UniProt P08659). The assay is described as follows: Biochemical firefly luciferase enzyme assay for NPC (AID 624030).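 Also: purified P. pyralis luciferase at 10 nM with luciferin and ATP substrate; series mostly up to about 59 µM; nearly all actives have a fitted effect of over 70% in size.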 The procedure, abridged: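 Direct inhibition of firefly luciferase enzyme (10 nM final, 50 mM Tris Acetate) assessed by luminescence within 5 minutes. Percent activity scaled between DMSO and PTC124 positive control, with concentration-effect curves classified by fit quality and response.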

A short description of assay [3]: S16 Schwann cell viability assay (CellTiter-Glo assay) (AID 624031).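 Also: cellular ATP luminescence as a viability measure; series mostly up to about 58 µM; nearly all actives have a fitted effect of over 70% in size.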 The procedure, abridged:
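CellTiter-Glo ATP luminescence counter-screen in untransfected S16 rat Schwann cells, 24h compound exposure at 37 degree Celsius after overnight seeding (500-750 cells/well); response scaled between cell-free wells and DMSO (0% activity), curves classed by r2 and magnitude.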
Background: Cellular ATP, detected with luciferase, serves as a proxy for viable cell number.

Assay [4] can be described thus: S16 Schwann cell PMP22 intronic element firefly luciferase assay (AID 624032). Also: nearly all actives have a fitted effect of over 30% in size. Also: potency is read from the fitted curve at half-maximal effect. The procedure, abridged: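 Luciferase reporter of PMP22 intronic-element expression in stably transfected S16 rat Schwann cells, read by ONE-Glo luminescence after 24 h compound exposure at 37 C. Activity scaled between DMSO (0%) and positive-control PTC124; concentration-effect curves quality-classified.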

Each structure is given as a SMILES string. Records with an inconclusive call do not appear. Where a call stands in place of a potency, no number is given. Active and inactive are the calls of the source. Calls follow the shape of the dose curve; as a rule, active = well fitted curve in the direction sought with a large enough effect; inconclusive = small, poorly fitted or top-dose-only effect, or another doubt; inactive = no such curve, though single readings can be large; an effect the other way counts as inactive or inconclusive.

Luciferin 4-monooxygenase (Photinus pyralis), sequence (P08659 whole entry, looked up): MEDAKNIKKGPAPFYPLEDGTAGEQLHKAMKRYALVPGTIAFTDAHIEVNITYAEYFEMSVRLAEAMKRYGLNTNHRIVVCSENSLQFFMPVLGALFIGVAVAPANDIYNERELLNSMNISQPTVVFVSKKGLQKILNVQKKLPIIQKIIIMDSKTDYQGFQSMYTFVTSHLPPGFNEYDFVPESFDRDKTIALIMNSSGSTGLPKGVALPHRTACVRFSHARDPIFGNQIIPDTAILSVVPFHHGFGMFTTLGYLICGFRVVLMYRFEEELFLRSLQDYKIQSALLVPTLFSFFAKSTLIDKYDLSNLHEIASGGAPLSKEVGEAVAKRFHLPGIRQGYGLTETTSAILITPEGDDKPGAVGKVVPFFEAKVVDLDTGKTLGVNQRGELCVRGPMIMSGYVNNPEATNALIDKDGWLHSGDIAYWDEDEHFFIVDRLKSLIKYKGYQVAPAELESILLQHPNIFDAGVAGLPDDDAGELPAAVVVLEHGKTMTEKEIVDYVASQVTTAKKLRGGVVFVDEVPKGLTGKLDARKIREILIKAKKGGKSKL

Regarding `CO[C@H]1[C@@H](O)C[C@H](O[C@H]2[C@@H](O)C[C@H](O[C@H]3[C@@H](O)C[C@H](O[C@H]4CC[C@@]5(C)[C@H](CC[C@@H]6[C@@H]5C[C@@H](O)[C@]5(C)[C@@H](C7=CC(=O)OC7)CC[C@]65O)C4)O[C@@H]3C)O[C@@H]2C)O[C@@H]1C`, the Potency entry in assay [1] is “inactive”.

Consider `Cc1ccccc1-n1c(C)nc2ccccc2c1=O`, for which the Potency result in assay [1] and in assay [2] was “inactive” in each case.

For the molecule `C[C@]12CC[C@H]3[C@@H](CC[C@@]45O[C@@H]4C(O)=C(C#N)C[C@]35C)[C@@H]1CC[C@@H]2O`, the Potency result in assay [1] is “inactive”.

With `CC(N)Cc1ccc(O)cc1` (centres undefined), the Potency entry in assay [1], in assay [2] and in assay [3] was “inactive” throughout. Further, in assay [4], the Potency was 9.07 µM (active).

On to `CC(=O)[C@H]1CC[C@H]2[C@@H]3CC[C@@H]4C[C@H](O)CC[C@]4(C)[C@H]3CC[C@]12C`, for which the Potency entry in assay [1] was “inactive”.

As for `C[C@]12CC[C@H](O)C[C@H]1CC[C@@H]1[C@@H]2CC[C@]2(C)[C@@H](c3ccc(=O)oc3)C[C@H]3O[C@]132`, the Potency entry in assay [1] was “inactive”.

Consider `CCC1(c2ccccc2)C(=O)NC(=O)N(C)C1=O` (centres undefined), for which the Potency entry in assay [1], in assay [2], in assay [3] and in assay [4] was “inactive” each time.

For the molecule `CCNCC(O)c1cccc(O)c1` (centres undefined), the Potency entry in assay [1] was “inactive”.

As for `N#CC(C#N)=Cc1cc(O)c(O)c(O)c1`, the Potency entry in assay [1] was “inactive”.

Consider `CC(C)(O)[C@@H]1[C@H]2OC(=O)[C@@H]1[C@]1(O)C[C@H]3O[C@]34C(=O)O[C@H]2[C@]14C`, for which the Potency entry in assay [1] was “inactive”.

On to `CC(C)CC(NP(=O)(O)O[C@@H]1O[C@@H](C)[C@H](O)[C@@H](O)[C@H]1O)C(=O)NC(Cc1c[nH]c2ccccc12)C(=O)O` (some centres undefined), for which, in assay [1], the Potency entry was “inactive”.

As for `OC[C@@H](O)[C@H]1O[C@@H]2O[C@H](C(Cl)(Cl)Cl)O[C@@H]2[C@H]1O`, the Potency entry in assay [1] is “inactive”.
